Bioassay records as filed in PubChem BioAssay.
This excerpt belongs to a sample that is enriched for hits.
KDM5B inh = blocks human KDM5B histone demethylase activity. Q9UGL1. KDM5B demethylase, FDH-coupled NADH fluorescence (FDH is formaldehyde dehydrogenase). Potency, µM (top dose mostly 57.7 µM), actives largely listed as inhibitors. actives 2.6% (n = 220,000); active = well fitted inhibition curve with a large enough effect; also: 0% is about no effect; nearly all actives have a fitted effect of over 70% in size
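Coupled FDH/NAD⁺ fluorescence readout. KDM5BΔAP 200 nM final; compound titration, 10 min RT preincubation; substrate mix 12.5 µM H3K4me3, 25 µM 2-OG, 50 µM Fe(II), 100 µM ascorbate, 0.25 mM NAD⁺, 0.25 U/mL FDH; ΔRFU over 30 min.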
* marks the source's active call; other numbers are inactive results. Potency is read from the fitted curve at half-maximal effect.

`CCOc1ccc(-c2nnc(N3CCCCC3)c3ccccc23)cc1` gave KDM5B inh inactive.
O=C(Nc1ccc2c(N3CCCCC3)ncnc2c1)C1CCC1 was read as KDM5B inh inactive.
For O=C(NCC1CCCCC1)c1ccncc1 the results were KDM5B inh inactive.
Screening COc1cccc(-c2cc3c(ccn3C)c(C(=O)NCCc3cnc[nH]3)n2)c1OC returned KDM5B inh 39.8µM*.
Screening Cc1ccc(C)c(-c2cc3c(=O)n(CCNC(=O)c4ccccc4)ccn3n2)c1 returned KDM5B inh inactive.
CC(Nc1ccc2c(c1)OCCCO2)c1nc2scc(-c3cccs3)c2c(=O)[nH]1 (stereo not given) was read as KDM5B inh inactive.
For O=C(Cn1c(=O)oc2cc(S(=O)(=O)NCc3ccccc3)ccc21)NCc1ccc(F)cc1 the results were KDM5B inh inactive.
For COc1ccc(-c2cc(-c3cn[nH]c3)c3cncn3c2)cn1 the results were KDM5B inh 39.8µM*.
`Cn1c2c(c3ccccc31)CCN1CCC[C@]21c1ccccc1` gave KDM5B inh inactive.
For O=C(O)c1cc(C2CC2)nc2c1c(C1CC1)nn2-c1ccc(F)cc1 the results were KDM5B inh inactive.
COC(=O)c1c(NC(=O)c2nc(SCc3ccccc3C)ncc2Cl)sc2c1CCCC2 was read as KDM5B inh inactive.
Screening O=C(CSc1nnnn1-c1cccnc1)Nc1ccc(F)cc1F returned KDM5B inh inactive.
`CCn1c(CC2CCN(Cc3ccc(S(C)(=O)=O)cc3)CC2)nn(C)c1=O` gave KDM5B inh inactive.
For Cc1ccccc1-n1nc(C)c(CCC(=O)NCC(C)C)c1Oc1cccc(F)c1 the results were KDM5B inh 22.4µM*.
For Cc1cc(C(=O)NCc2ccccc2F)c2ccccc2n1 the results were KDM5B inh inactive.
`CN(C)CCN(C)C(=O)c1cc(-c2ccccc2F)cc2c1OCCN2Cc1cccnc1` gave KDM5B inh inactive.
Cc1ccc(Nc2c(-c3cccnc3)nc3ccc(Br)cn23)cc1 was read as KDM5B inh inactive.
Screening O=C(NCc1noc(Cc2cccs2)n1)[C@H]1CCC[C@@H](O)C1 returned KDM5B inh inactive.
COc1cccc([C@H]2CN(C(=O)CNC(=O)N(C)C)C[C@@H]2N)c1 was read as KDM5B inh inactive.
For Cc1cccc(C)c1NC(=O)c1cccc(N(C)C)c1 the results were KDM5B inh inactive.
CC(C)C(=O)N[C@H]1[C@H](O)[C@H](O)C[C@@H]1c1cccnc1 was read as KDM5B inh inactive.
`COc1nc(-c2ccc(C)cc2)ccc1-c1noc(-c2ccccc2Br)n1` gave KDM5B inh inactive.
`Cc1ccc(-n2nc(C(=O)Nc3ccc(C)c(F)c3)c(=O)n(C)c2=O)cc1` gave KDM5B inh inactive.
CCn1c(CO)nnc1C1CC(NC(=O)NCCc2ccccc2F)C1 (stereo not given) was read as KDM5B inh inactive.
For O=C(Nc1ccccc1)c1nnc(CSCC(=O)N2CCN(c3cccc(Cl)c3)CC2)s1 the results were KDM5B inh inactive.
For Cc1nnc(-c2cc(-c3ccccc3Oc3ccccc3)ccn2)n1CCN1CCOCC1 the results were KDM5B inh inactive.
O=[N+]([O-])c1cc(C(F)(F)F)cc([N+](=O)[O-])c1NCCNC(=S)Nc1ccc(Cl)c(Cl)c1 was read as KDM5B inh inactive.
Screening COC(=O)C(C)N1C(=O)S/C(=C\c2ccccc2C)C1=O (stereo not given) returned KDM5B inh inactive.
N#Cc1cc2c(=O)n(CCCCN3CCCC3)ccc2[nH]c1=O was read as KDM5B inh 28.2µM*.
Cc1ccc(NC(=O)CCCn2nc(C)c3c(C)n(-c4ccccc4)nc3c2=O)cc1Cl was read as KDM5B inh inactive.
Screening COc1ccc(C(=O)N[C@H]2[C@H](O)[C@H](O)C[C@@H]2c2cccnc2)cc1 returned KDM5B inh inactive.
`Cc1cccc(-c2n[nH]c(-c3cccc(C)c3)c2C)c1` gave KDM5B inh inactive.
Screening CCOc1ccccc1CN1C(=O)CN(S(C)(=O)=O)CC1(C)C(=O)NCc1ccc(F)cc1 (stereo not given) returned KDM5B inh inactive.
For CC(C)CC(=O)N=C1SC2CS(=O)(=O)CC2N1Cc1ccccc1Cl (stereo not given) the results were KDM5B inh inactive.
`ON=C1CCCCCCCCCCC1` gave KDM5B inh inactive.
For CN(C)c1nc(C2CC(NC3Cc4ccccc4C3)C2)cc(=O)[nH]1 (stereo not given) the results were KDM5B inh inactive.
Screening OC1(CNc2cc(C(F)(F)F)nc(N3CCCC3)n2)CCCNCC1 (stereo not given) returned KDM5B inh 25.1µM*.
CN(C)C[C@@H]1CN(c2ncccn2)C[C@H]1NC(=O)c1nn(C)c2ccccc12 was read as KDM5B inh 31.6µM*.
`OCCC1CN(Cc2cnn(-c3ccccc3)c2)CCN1Cc1cccs1` (stereo not given) gave KDM5B inh inactive.
